Results on 71 molecules are retold here after PubChem BioAssay AID1347420 (Sanford-Burnham Center for Chemical Genomics, 2020).

Among all 1,300 compounds or so, about 980 (75%) were called active. Not shown: some 4% with an inconclusive outcome. Some of the results follow. Unmarked numbers belong to inactive results.

For this assay, the target named is Sulfhydryl oxidase 1 (Homo sapiens) (UniProt O00391). Put plainly: inhibition of human sulfhydryl oxidase QSOX1 – biochemical, HyperBlu H2O2 luminescence, HTS, primary screen (AID 1347420). Further: values above 100% were filed as inconclusive. The following applies: recombinant QSOX1, HyperBlu H2O2 luminescence; at 12.5 µM; hits give high values; active = any value above zero.
Sulfhydryl oxidase 1 (Homo sapiens), sequence (O00391 whole entry, looked up): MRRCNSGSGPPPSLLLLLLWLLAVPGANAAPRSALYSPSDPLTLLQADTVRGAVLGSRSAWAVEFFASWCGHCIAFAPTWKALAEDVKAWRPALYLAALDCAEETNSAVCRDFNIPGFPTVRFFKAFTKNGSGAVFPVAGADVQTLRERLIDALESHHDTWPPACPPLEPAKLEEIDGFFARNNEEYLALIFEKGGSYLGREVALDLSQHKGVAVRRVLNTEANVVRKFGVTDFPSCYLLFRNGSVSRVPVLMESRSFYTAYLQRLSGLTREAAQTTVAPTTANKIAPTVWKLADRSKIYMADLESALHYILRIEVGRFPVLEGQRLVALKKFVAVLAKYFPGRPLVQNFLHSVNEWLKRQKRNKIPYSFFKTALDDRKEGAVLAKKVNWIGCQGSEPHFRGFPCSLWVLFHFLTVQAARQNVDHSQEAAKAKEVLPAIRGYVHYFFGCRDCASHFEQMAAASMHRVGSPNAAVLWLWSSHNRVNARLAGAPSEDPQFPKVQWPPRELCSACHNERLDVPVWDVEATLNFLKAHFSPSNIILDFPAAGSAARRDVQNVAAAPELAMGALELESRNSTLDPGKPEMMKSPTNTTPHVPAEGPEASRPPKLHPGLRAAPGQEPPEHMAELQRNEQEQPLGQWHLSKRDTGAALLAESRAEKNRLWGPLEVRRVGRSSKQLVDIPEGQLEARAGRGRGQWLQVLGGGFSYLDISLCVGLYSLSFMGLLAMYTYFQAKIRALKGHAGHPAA
In the case of `NC(N)=NCCCCN=C(N)N`, the inhibition (in general, the drop in the measured response relative to a control, in per cent) was 7% (active).

Turning to `C[C@@H](CN1CCC(Cc2ccccc2)CC1)[C@@H](O)c1ccc(O)cc1`, the inhibition was 3.7% (active).

Consider `CCN(CC)CCCC(C)Nc1c2ccc(Cl)cc2nc2ccc(OC)cc12` (stereo unspecified), for which the inhibition is -13%.

On to `O=c1[nH]ccc2c(O)cccc12`, for which the inhibition was 41.9% (active).

For the molecule `Cc1cc(NC(=O)Nc2ccc3c(ccn3C)c2)sn1`, the inhibition is 13.4% (active).

For the molecule `NC(=O)c1ccc2[nH]ccc2c1`, the inhibition was -15.5%.

In the case of `CN1C2CC(OC(=O)[C@H](CO)c3ccccc3)CC1C1OC12` (stereo partly specified), the inhibition was 10.8% (active).

For the molecule `CN(C)CCCO[C@@H]1[C@H]2OC(C)(C)O[C@H]2O[C@@H]1C(O)CO` (stereo partly specified), the inhibition was 14.7% (active).

`CC(/C=C/c1cccc(Oc2ccc(F)cc2)c1)N(O)C(N)=O` (stereo unspecified): the inhibition was 17.2% (active).

Take `c1ccc([C@H]2CN3CCSC3=N2)cc1`: the inhibition is 10.2% (active).

With `Nc1nc(OCc2ccccc2)c2[nH]cnc2n1`, the inhibition is 5.5% (active).

Regarding `C=CCn1c(=O)c2c(nc(-c3ccc(S(=O)(=O)O)cc3)n2C)n(C)c1=O`, the inhibition is 1.4% (active).

Regarding `Nc1ncnc2c1ncn2[C@@H]1O[C@H](COP(=O)(O)OP(=O)(O)OP(=O)(O)OP(=O)(O)OC[C@@H]2O[C@H](n3cnc4c(N)ncnc43)C(O)[C@@H]2O)[C@H](O)C1O` (stereo partly specified), the inhibition is 11.6% (active).

Turning to `CC(=O)SC1CC2=CC(=O)CC[C@]2(C)C2CC[C@@]3(C)C(CC[C@@]34CCC(=O)O4)C12` (stereo partly specified), the inhibition is 5.4% (active).

For `CN1CC(=O)N/C1=N\C(=O)Nc1cccc(Cl)c1`, the inhibition was -0.6%.

Consider `CC(N)(Cc1ccc(O)c(O)c1)C(=O)O` (stereo unspecified), for which the inhibition is 31.2% (active).

Turning to `CCc1cccc(N(C)C(N)=Nc2cccc3ccccc23)c1`, the inhibition is -10.9%.

In the case of `Nc1c2c(nc3ccccc13)CCCC2`, the inhibition was 20.5% (active).

Regarding `C=C(C)C1CC=C(C(=O)O)CC1` (stereo unspecified), the inhibition is -10.6%.

On to `CC(=O)NCCc1c[nH]c2ccc(O)cc12`, for which the inhibition is 92.2% (active).

Turning to `CC(=O)OCC1=C(C(=O)O)N2C(=O)[C@@H](NC(=O)Cc3cccs3)[C@H]2SC1`, the inhibition was 11.8% (active).

Consider `Cc1nn(-c2ccccc2)c(C)c1C=NN1CCN(Cc2ccccc2)CC1`, for which the inhibition is -0.7%.

Consider `CC(C)(C)c1onc(OCP(=O)(O)O)c1CC(N)C(=O)O` (stereo unspecified), for which the inhibition is 24.4% (active).

Take `NC(=O)N1c2ccccc2C=Cc2ccccc21`: the inhibition is 12.3% (active).

As to `Oc1ccccc1O`, the inhibition was 62.9% (active).

For the molecule `CC(C)(C)NCC(O)c1ccc(O)c(CO)c1` (stereo unspecified), the inhibition was 17.3% (active).

Regarding `COc1cccc(OC)c1OCCNCC1COc2ccccc2O1` (stereo unspecified), the inhibition is 23.5% (active).

Consider `CCOC(=O)[C@H](CCc1ccccc1)N[C@@H](C)C(=O)N1[C@H](C(=O)O)C[C@H]2CCCC[C@@H]21`, for which the inhibition is 12.1% (active).

In the case of `COc1ccc2c(c1OC)C(=O)O[C@@H]2[C@H]1c2c(cc3c(c2OC)OCO3)CCN1C`, the inhibition was 14.1% (active).

For `Cc1ccc(=O)n(-c2ccccc2)c1`, the inhibition was 2.4% (active).

On to `CCCNCC(O)COc1ccccc1C(=O)CCc1ccccc1` (stereo unspecified), for which the inhibition was 9.1% (active).

Take `CCCCCC[C@@H]([C@@H](C)O)n1cnc2c(N)ncnc21`: the inhibition was 7.4% (active).

For `CCCOc1ccccc1-c1nc2n[nH]nc2c(=O)[nH]1`, the inhibition is 15.8% (active).

In the case of `Fc1cccc(/C=N/N=C/c2cccc(F)c2)c1`, the inhibition is -1.8%.

Turning to `CCCn1c(=O)c2[nH]c(-c3ccc(S(=O)(=O)O)cc3)nc2n(CCC)c1=O`, the inhibition was 20.3% (active).

Consider `Oc1ccc(O)cc1`, for which the inhibition was 14.7% (active).

`CCOC(=O)C1=C(C)NC(C)=C(C(=O)OC)C1c1cccc(Cl)c1Cl` (stereo unspecified): the inhibition is 6.3% (active).

With `NC(CO)C(=O)NNCc1ccc(O)c(O)c1O` (stereo unspecified), the inhibition was 24.2% (active).

On to `CCOC(=O)c1ncn2c1CN(C)C(=O)c1cc(F)ccc1-2`, for which the inhibition was 11.8% (active).

Turning to `CCCOC(=O)c1c(-c2ccccc2)nc(CC)c(C(=O)SCC)c1CCC`, the inhibition was -2.7%.

Regarding `COC1=C(OC)C(=O)c2ccccc2C1=O`, the inhibition is 37.3% (active).

For `CSc1ccc2c(c1)C(N1CCN(C)CC1)Cc1ccccc1S2` (stereo unspecified), the inhibition is 1.3% (active).

Consider `O=C(O)CCCCCCCC(=O)O`, for which the inhibition is 11.4% (active).

As for `C=C1C[C@@]23CC[C@H]4[C@@](C)(CCC[C@@]4(C)C(=O)O)[C@@H]2CC[C@]1(O)C3`, the inhibition was 9% (active).

In the case of `CCCN(CC1CC1)c1nc(C)nc(Nc2c(Cl)cc(Cl)cc2Cl)c1Cl`, the inhibition is 3.7% (active).

Regarding `NS(=O)(=O)c1cc2c(cc1Cl)NCNS2(=O)=O`, the inhibition was 9.5% (active).

As to `NC(N)=NC(=O)c1nc(Cl)c(N)nc1N`, the inhibition is 20.2% (active).

On to `C[C@](Cc1ccc(O)c(O)c1)(NN)C(=O)O`, for which the inhibition is 44.1% (active).

For the molecule `CN(C)CCCN1c2ccccc2CCc2ccc(Cl)cc21`, the inhibition is -0.4%.

Turning to `C#CC(N)CCC(=O)O` (stereo unspecified), the inhibition is 13.5% (active).

For `CC[C@H](NC(=O)c1c(C)c(-c2ccccc2)nc2ccccc12)c1ccccc1`, the inhibition is 9.3% (active).

Turning to `CC1CCN(CC[C@H]2CCCN2S(=O)(=O)c2cccc(O)c2)CC1`, the inhibition was 2.8% (active).

With `CC[C@H]1CN2CCc3cc(OC)c(OC)cc3[C@@H]2C[C@@H]1C[C@H]1NCCc2cc(OC)c(OC)cc21`, the inhibition was 13% (active).

For `S=C(S)N1CCCC1`, the inhibition was 86.2% (active).

Regarding `O=C(O)CCc1ccc(NCc2cccc(Oc3ccccc3)c2)cc1`, the inhibition was 41.7% (active).

As for `Nc1ncnc2c1ncn2[C@@H]1O[C@H](CO)[C@H](O)C1O` (stereo partly specified), the inhibition is 13.8% (active).

Turning to `CCCn1c(=O)[nH]c(=O)c2[nH]cnc21`, the inhibition was 3.6% (active).

As to `CC(C)(C)c1ccc(C(O)CCCN2CCC(C(O)(c3ccccc3)c3ccccc3)CC2)cc1` (stereo unspecified), the inhibition is 6.1% (active).

Consider `CC12C(=O)OC(=O)C1(C)C1CCC2O1` (stereo unspecified), for which the inhibition was 1.8% (active).

On to `CN1C(=O)CC[C@H]1c1cccnc1`, for which the inhibition was 3.9% (active).

Regarding `COc1ccc(Cc2nccc3cc(OC)c(OC)cc23)cc1OC`, the inhibition was -10.3%.

Take `CNC1(C)C2CCC(C2)C1(C)C` (stereo unspecified): the inhibition is -4.4%.

On to `COc1cccc(-c2cc(=O)c3ccccc3o2)c1N`, for which the inhibition was 7.6% (active).

As for `CN1CCC(=C2c3ccccc3CC(=O)c3sccc32)CC1`, the inhibition is 6.3% (active).

Regarding `CCN(CC)CCCC(C)Nc1ccnc2cc(Cl)ccc12` (stereo unspecified), the inhibition was 4.6% (active).

For the molecule `C[C@](N)(Cc1ccc(O)cc1)C(=O)O`, the inhibition was 2.9% (active).

`CC(C)(C)c1ccc(S(=O)(=O)/C=C/C#N)cc1`: the inhibition is 3.4% (active).

On to `CN(C)CCC(c1ccc(Br)cc1)c1ccccn1` (stereo unspecified), for which the inhibition is -10.9%.

Consider `C#CCCN`, for which the inhibition is 25.9% (active).

Take `C[C@@H]1C(=O)NC2=Nc3cccc(Cl)c3CN21`: the inhibition was 3.4% (active).

`CN(C)CCN(Cc1cccs1)c1ccccn1`: the inhibition was 4.7% (active).
